According to PubChem BioAssay:
Where “and” joins values, the source holds several entries; their conditions need not be identical. Identical values can stand only once. Inconclusive results are not listed. Calls of active or inactive are those of the source.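 The calls were made as follows, unless noted: active = normalized viability below 100% at a tested concentration; inactive = the rest.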

Columns and labels:
[1] = growth inhibition of DIPG glioma cells, dose response, cell-based, SU-DIPG-XIII, MIPE4.0, CellTiter-Glo, qHTS (AID 1347061; cut-off not given, nearly all actives have AC50 up to about 37 µM;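 also: cells exposed to compound for 48 hours before readout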); conditions: SU-DIPG-XIII viability, CellTiter-Glo ATP luminescence
[2] = SU-DIPG-VI glioma cell viability, MIPE4.0 library, CellTiter-Glo luminescence, qHTS (AID 1347066; cut-off not given, nearly all actives have AC50 up to about 30 µM;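 also: cells exposed to compound for 48 hours before readout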); conditions: CellTiter-Glo ATP luminescence
[3] = growth inhibition of DIPG glioma cells, dose response, cell-based, JHH-DIPG-1, MIPE4.0, CellTiter-Glo, qHTS (AID 1347062; cut-off not given, nearly all actives have AC50 up to about 27 µM;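 as to AC50: cells exposed to compound for two days before readout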); conditions: JHH-DIPG-1 viability, CellTiter-Glo ATP luminescence
[4] = growth inhibition of DIPG glioma cells, dose response, cell-based, SU-DIPG-IV, MIPE4.0, CellTiter-Glo, qHTS (AID 1347063; cut-off not given, nearly all actives have AC50 up to about 30 µM;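 also: compound exposure lasted 48 hours before the viability readout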); conditions: SU-DIPG-IV viability, CellTiter-Glo ATP luminescence
[5] = growth inhibition of DIPG glioma cells, dose response, cell-based, SU-DIPG-XIII, MIPE5.0, CellTiter-Glo, qHTS (AID 1347064; cut-off not given, nearly all actives have AC50 up to about 23 µM;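 as to AC50: cells exposed to compound for 48 hours before the viability read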); conditions: SU-DIPG-XIII viability, CellTiter-Glo ATP luminescence
[6] = JHH-DIPG-1 glioma cell viability, MIPE5.0 library, CellTiter-Glo luminescence, qHTS (AID 1347067; cut-off not given, nearly all actives have AC50 up to about 26 µM;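 also: cells exposed to compound for 48 hours before readout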); conditions: JHH-DIPG-1 glioma viability, CellTiter-Glo ATP luminescence
[7] = SU-DIPG-XXV glioma cell viability, MIPE5.0 library, qHTS (AID 1347068; cut-off not given, nearly all actives have IC50 up to about 30 µM;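 as to IC50: cells exposed to compound for 48 hours before viability readout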)
[8] = viability loss in pontine glioma line – cell-based, SU-DIPG-XXV, MIPE5.0, CellTiter-Glo, qHTS, dose response (AID 1347065; cut-off not given, nearly all actives have AC50 up to about 26 µM;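 also: cells exposed to compound for 48 hours before ATP readout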); conditions: CellTiter-Glo ATP luminescence
[9] = sensitizers of A549 cells to miR-34 induction, primary screen, imaging, A549 dox-inducible miR-34, nuclei and caspase counts (AID 1347080;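 active = compounds whose cell count with miR-34 switched on is under 0.7 times the count with it off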); conditions: A549 miR-34 inducible, Hoechst nuclei count, 48 h
[10] = modifiers of HSF1 nuclear foci, imaging, Selleck Cancer Library (AID 1347162; in the data active = plate-normalised HSF1 focus index below about 0.46); conditions: human cells, at 10 µM; SSMD: measured here: HSF1 foci SSMD mean; cell count: measured here: cell number; plate-normalised HSF1 focus index: stronger effect = lower value
[11] = survival rescue of mitochondrial mutant cells in low glucose, primary screen, MELAS cybrids, Rieske KO mouse fibroblasts, CellTiter-Glo (AID 1508586;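 active = mean z-score across replicates of 1.96 or higher in either the MELAS or the Rieske mutant cell line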;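 also: z relative to plate mean and SD of compound and empty wells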)
[12] = ovarian cancer cell viability with rucaparib, profiling panel, oncology-focused library, rucaparib conditional (AID 1508598); conditions: patient-derived ovarian cancer cells, CellTiter-Glo viability, 144 h, stronger effect = lower value
[13] = kinase inhibitors against Plasmodium liver-stage infection, cell-based, known kinase inhibitor set, luminescence, hepatoma host viability (AID 624392; call rule not given here;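 also: infected cells incubated roughly two days before readout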); conditions: Plasmodium liver stage in hepatoma cells, luciferase luminescence, concentration not given here; liver cell % of control: measured here: host liver cell viability; parasite % of control: stronger effect = lower value
[14] = stronger effect = lower value, cell number ratio, induced over uninduced
[15] = measured here: relative caspase fold change +Dox/-Dox
[16] = measured here: total cells with miR-34 induction, stronger effect = lower value
[17] = measured here: total cells without miR-34 induction
[18] = MELAS cybrid survival, CellTiter-Glo 48 h, stronger effect = higher value
[19] = Rieske KO mouse fibroblast survival, CellTiter-Glo 72 h
[20] = at 0.000305 µM, OCI-C5x cells, with rucaparib 10 µM, 100% = cells with rucaparib alone
[21] = at 0.000305 µM, OCI-C5x cells, without rucaparib
[22] = at 0.000305 µM, OCI-P5x cells, with rucaparib 20 µM, 100% = cells with rucaparib alone
[23] = at 0.000305 µM, OCI-P5x cells, without rucaparib
[24] = at 0.00122 µM, OCI-C5x cells, with rucaparib 10 µM, 100% = cells with rucaparib alone
[25] = at 0.00122 µM, OCI-C5x cells, without rucaparib
[26] = at 0.00122 µM, OCI-P5x cells, with rucaparib 20 µM, 100% = cells with rucaparib alone
[27] = at 0.00122 µM, OCI-P5x cells, without rucaparib
[28] = at 0.00488 µM, OCI-C5x cells, with rucaparib 10 µM, 100% = cells with rucaparib alone
[29] = at 0.00488 µM, OCI-C5x cells, without rucaparib
[30] = at 0.00488 µM, OCI-P5x cells, with rucaparib 20 µM, 100% = cells with rucaparib alone
[31] = at 0.00488 µM, OCI-P5x cells, without rucaparib
[32] = at 0.0195 µM, OCI-C5x cells, with rucaparib 10 µM, 100% = cells with rucaparib alone
[33] = at 0.0195 µM, OCI-C5x cells, without rucaparib
[34] = at 0.0195 µM, OCI-P5x cells, with rucaparib 20 µM, 100% = cells with rucaparib alone
[35] = at 0.0195 µM, OCI-P5x cells, without rucaparib
[36] = at 0.0781 µM, OCI-C5x cells, with rucaparib 10 µM, 100% = cells with rucaparib alone
[37] = at 0.0781 µM, OCI-C5x cells, without rucaparib
[38] = at 0.0781 µM, OCI-P5x cells, with rucaparib 20 µM, 100% = cells with rucaparib alone
[39] = at 0.0781 µM, OCI-P5x cells, without rucaparib
[40] = at 0.313 µM, OCI-C5x cells, with rucaparib 10 µM, 100% = cells with rucaparib alone
[41] = at 0.313 µM, OCI-C5x cells, without rucaparib
[42] = at 0.313 µM, OCI-P5x cells, with rucaparib 20 µM, 100% = cells with rucaparib alone
[43] = at 0.313 µM, OCI-P5x cells, without rucaparib
[44] = at 1.25 µM, OCI-C5x cells, with rucaparib 10 µM, 100% = cells with rucaparib alone
[45] = at 1.25 µM, OCI-C5x cells, without rucaparib
[46] = at 1.25 µM, OCI-P5x cells, with rucaparib 20 µM, 100% = cells with rucaparib alone
[47] = at 1.25 µM, OCI-P5x cells, without rucaparib
[48] = at 5 µM, OCI-C5x cells, with rucaparib 10 µM, 100% = cells with rucaparib alone
[49] = at 5 µM, OCI-C5x cells, without rucaparib
[50] = at 5 µM, OCI-P5x cells, with rucaparib 20 µM, 100% = cells with rucaparib alone
[51] = at 5 µM, OCI-P5x cells, without rucaparib

CN(C)c1nc(Cc2ccc(NC(=O)c3ccc4ccccc4c3)cc2)nc(Cl)c1CC(=O)O
inactive: outcome [1] | outcome [2]

C[C@H](NC(=O)[C@@H](O)c1cc(F)cc(F)c1)C(=O)N[C@@H]1C(=O)N(C)c2ccccc2-c2ccccc21
inactive: outcome [3] | outcome [4] | outcome [5] | outcome [2] | outcome [6] | outcome [7]

Fc1cc(-c2cccc3ncc(-c4cnn(C5CCNCC5)c4)nc23)cc(F)c1CN1CCOCC1
-6.26: SSMD [10]
-0.329: z-score [11, 19]
active: AC50 [3] 20.9 µM | AC50 [4] 18.7 µM | AC50 [5] 11.8 µM | AC50 [8] 9.34 µM | AC50 [2] 23.5 µM | AC50 [6] 13.2 µM | IC50 [7] 23.5 µM | viability [12, 22] 77.7% | viability [12, 23] 90.5% | viability [12, 26] 18.8% | viability [12, 27] 18.7% | viability [12, 30] 89.3% | viability [12, 31] 99.1% | viability [12, 34] 88.8% | viability [12, 35] 91.6% | viability [12, 36] 99.8% | viability [12, 38] 80.3% | viability [12, 39] 96% | viability [12, 42] 80.6% | viability [12, 43] 89.7% | viability [12, 46] 68.6% | viability [12, 47] 80.5% | viability [12, 48] 29.6% | viability [12, 49] 15.6% | viability [12, 50] 17.1% | viability [12, 51] 20.9%
0.777: fold change [9, 15]
5860: cell count [9, 16]
8220: cell count [9, 17]
inactive: fold change [9, 14] 0.713 | plate-normalised HSF1 focus index [10] 0.613 | z-score [11, 18] -0.567 | viability [12, 20] 105% | viability [12, 21] 114% | viability [12, 24] 116% | viability [12, 25] 118% | viability [12, 28] 112% | viability [12, 29] 114% | viability [12, 32] 110% | viability [12, 33] 112% | viability [12, 37] 115% | viability [12, 40] 114% | viability [12, 41] 120% | viability [12, 44] 124% | viability [12, 45] 115%
6160: cell count [10]

Nc1cccc(S(=O)(=O)N2CCCN(S(=O)(=O)c3ccc4c(c3)OCCO4)CC2)c1
inactive: outcome [1] | outcome [2] | outcome [7]

C[C@@H]1C/C=C/C=C/C=C/C=C/[C@@H](O[C@@H]2O[C@H](C)[C@@H](O)[C@H](N)[C@@H]2O)C[C@@H]2O[C@](O)(C[C@@H](O)C[C@@H]3O[C@H]3/C=C/C(=O)O1)C[C@H](O)[C@H]2C(=O)O
inactive: outcome [3]

COc1cc(C(=O)NC2CCN(C)CC2)ccc1Nc1ncc2c(n1)N(C1CCCC1)CCC(=O)N2C(C)C
99.8%: liver cell % of control [13]
active: AC50 [3] 16.6 µM | AC50 [4] 7.43 µM | AC50 [8] 23.5 µM | AC50 [6] 23.5 µM
inactive: parasite % of control [13] 139% | outcome [7]

Nc1nccc(Oc2ccc(NC(=O)c3c[nH]cc(-c4ccc(F)cc4)c3=O)cc2F)c1Cl
-0.396: SSMD [10]
8330: cell count [9, 17]
inactive: fold change [9, 14] 0.93 | plate-normalised HSF1 focus index [10] 0.991 | z-score [11, 18] -0.165 | viability [12, 20] 110% | viability [12, 21] 130% | viability [12, 22] 100% | viability [12, 23] 117% | viability [12, 24] 108% | viability [12, 25] 127% | viability [12, 26] 101% | viability [12, 27] 114% | viability [12, 28] 118% | viability [12, 29] 134% | viability [12, 30] 106% | viability [12, 31] 111% | viability [12, 32] 117% | viability [12, 33] 140% | viability [12, 35] 107% | viability [12, 36] 104% | viability [12, 37] 122% | viability [12, 38] 106% | viability [12, 40] 133% | viability [12, 41] 122% | viability [12, 42] 102% | viability [12, 44] 132% | viability [12, 45] 123% | viability [12, 47] 101% | viability [12, 48] 149% | viability [12, 49] 139%
7750: cell count [9, 16]
7240: cell count [10]
active: AC50 [3] 18.7 µM | AC50 [4] 16.6 µM | AC50 [5] 14.8 µM | AC50 [2] 26.4 µM | IC50 [7] 23.5 µM | viability [12, 34] 98.3% | viability [12, 39] 98.3% | viability [12, 43] 99.4% | viability [12, 46] 99.9% | viability [12, 50] 59% | viability [12, 51] 89.1%
0.168: z-score [11, 19]
0.882: fold change [9, 15]

COc1ccc(C[C@@H](C)[C@@H](C)Cc2ccc(OC)c(OC)c2)cc1OC
active: AC50 [3] 1.18 µM

Cc1cn2cc(C(=O)N(C)CCO)cc(N[C@@H]3CCOc4cccc(C)c43)c2n1
inactive: outcome [3] | outcome [4] | outcome [5] | outcome [2] | outcome [6] | outcome [7]

CC(C)(N)c1ccc(-c2nc3ccccc3nc2-c2ccccc2)cc1
41.6% and 76.6% and 85.6%: liver cell % of control [13]
inactive: parasite % of control [13] 0.22% and 84.1% and 92.8%
active: AC50 [3] 23.5 µM | AC50 [4] 26.4 µM | AC50 [8] 23.5 µM

CCn1c(=O)c2c(nc(/C=C/c3ccc(OC)c(OC)c3)n2C)n(CC)c1=O
inactive: outcome [3] | outcome [4] | outcome [5] | outcome [2] | outcome [6] | outcome [7]

Cc1ccccc1C(C(=O)NC1CCCC1)N(C(=O)Cn1cnc2ccccc21)c1cccc(F)c1 (centres undefined)
inactive: outcome [3] | outcome [4]

Cc1cc(Nc2cc(NC(=O)c3c(Cl)cccc3Cl)ccn2)nc(N)n1
active: AC50 [3] 18.7 µM | AC50 [4] 18.7 µM | AC50 [5] 8.33 µM | AC50 [8] 9.34 µM | AC50 [6] 9.34 µM | IC50 [7] 18.6 µM
